# In the supplement of paper PMC10849652:
# About 7,900 targets were measured; listed, in parts, are those with a hit and a random draw of the rest. About 0.6% of all pairs of compound and target were hits.
# Compound: NCC(=O)Nc1ccc(-n2nc(C(F)(F)F)cc2-c2ccc3c(ccc4ccccc43)c2)cc1
# Assay: log2 fold change, soluble protein after heating vs DMSO (PISA); higher = thermal stabilisation; K562 cells, 10 uM, 30 min; active = over 0.2 and 3.5 SD of the protein, either way, in both replicates (recomputed)
# Outline: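 K562 cells at 2×10^6 cells/mL were treated with 10 μM compound for 30 min. Aliquots were heated for 3 min across 48°C-58°C, pooled, and extracted in PBS with 0.5% NP-40 at 4°C; soluble protein was the supernatant after 21,000xg for 90 min. Soluble protein was quantified by TMTpro 16plex LC-MS/MS with channel sums equalised, and reported as log2 fold change in thermal stability against DMSO controls, with values from duplicates.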
# Sequence of UniProt Q16774 (Q16774 whole entry, looked up): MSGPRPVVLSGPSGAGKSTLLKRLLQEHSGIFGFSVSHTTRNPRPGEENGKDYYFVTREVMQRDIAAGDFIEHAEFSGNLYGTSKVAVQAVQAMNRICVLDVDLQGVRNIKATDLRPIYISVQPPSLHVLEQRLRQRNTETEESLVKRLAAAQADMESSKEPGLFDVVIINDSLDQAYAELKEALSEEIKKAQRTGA
# Sequence of UniProt P0C0S5 (P0C0S5 whole entry, looked up): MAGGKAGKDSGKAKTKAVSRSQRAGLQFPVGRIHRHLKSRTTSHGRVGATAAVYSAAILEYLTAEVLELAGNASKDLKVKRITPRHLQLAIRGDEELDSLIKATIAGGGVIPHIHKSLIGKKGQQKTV
# Sequence of UniProt Q14527 (Q14527 whole entry, looked up): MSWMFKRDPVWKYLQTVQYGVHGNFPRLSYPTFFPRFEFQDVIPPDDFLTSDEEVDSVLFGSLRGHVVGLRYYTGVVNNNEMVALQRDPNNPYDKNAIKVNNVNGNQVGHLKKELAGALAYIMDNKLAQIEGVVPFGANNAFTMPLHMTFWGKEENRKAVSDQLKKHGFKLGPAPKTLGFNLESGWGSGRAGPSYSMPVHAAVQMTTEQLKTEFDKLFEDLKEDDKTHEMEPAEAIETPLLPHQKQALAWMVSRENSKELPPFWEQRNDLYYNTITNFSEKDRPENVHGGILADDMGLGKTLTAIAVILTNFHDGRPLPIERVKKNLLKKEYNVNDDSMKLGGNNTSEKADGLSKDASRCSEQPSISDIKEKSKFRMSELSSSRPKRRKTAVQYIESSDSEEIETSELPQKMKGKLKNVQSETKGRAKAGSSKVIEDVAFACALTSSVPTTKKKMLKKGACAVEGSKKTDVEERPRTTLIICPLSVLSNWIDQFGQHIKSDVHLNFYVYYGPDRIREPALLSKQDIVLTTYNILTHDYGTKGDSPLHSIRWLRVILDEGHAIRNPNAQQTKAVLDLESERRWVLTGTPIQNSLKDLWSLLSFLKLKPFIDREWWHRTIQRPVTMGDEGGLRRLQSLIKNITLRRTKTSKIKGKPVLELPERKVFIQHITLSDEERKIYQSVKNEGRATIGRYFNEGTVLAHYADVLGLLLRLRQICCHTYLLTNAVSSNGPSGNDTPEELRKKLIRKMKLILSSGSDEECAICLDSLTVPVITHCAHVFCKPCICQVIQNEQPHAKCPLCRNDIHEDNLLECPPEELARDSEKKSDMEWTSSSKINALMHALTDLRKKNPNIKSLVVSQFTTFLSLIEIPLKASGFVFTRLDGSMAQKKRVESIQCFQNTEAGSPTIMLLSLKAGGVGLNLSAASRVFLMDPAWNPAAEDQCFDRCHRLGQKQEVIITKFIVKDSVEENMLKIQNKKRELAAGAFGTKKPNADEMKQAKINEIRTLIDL
# Sequence of UniProt O94925 (O94925 whole entry, looked up): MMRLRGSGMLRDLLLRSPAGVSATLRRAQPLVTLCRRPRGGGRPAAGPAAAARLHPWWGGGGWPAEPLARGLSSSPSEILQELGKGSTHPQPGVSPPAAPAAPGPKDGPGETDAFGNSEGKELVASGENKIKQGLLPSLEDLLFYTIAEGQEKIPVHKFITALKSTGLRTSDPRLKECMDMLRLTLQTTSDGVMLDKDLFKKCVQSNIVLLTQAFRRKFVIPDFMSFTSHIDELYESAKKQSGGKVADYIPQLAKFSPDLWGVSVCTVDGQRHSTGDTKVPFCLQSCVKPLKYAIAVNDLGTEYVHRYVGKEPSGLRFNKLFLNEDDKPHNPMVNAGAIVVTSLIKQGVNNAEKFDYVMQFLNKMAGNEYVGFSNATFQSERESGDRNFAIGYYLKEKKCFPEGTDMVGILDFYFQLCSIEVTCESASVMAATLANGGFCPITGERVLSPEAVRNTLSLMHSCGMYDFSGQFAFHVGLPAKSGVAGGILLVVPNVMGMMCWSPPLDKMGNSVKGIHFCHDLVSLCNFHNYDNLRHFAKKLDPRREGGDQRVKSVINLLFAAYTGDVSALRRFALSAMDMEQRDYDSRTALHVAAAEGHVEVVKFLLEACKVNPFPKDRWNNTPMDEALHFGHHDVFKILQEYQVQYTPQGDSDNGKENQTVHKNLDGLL
# Sequence of UniProt O76003 (O76003 whole entry, looked up): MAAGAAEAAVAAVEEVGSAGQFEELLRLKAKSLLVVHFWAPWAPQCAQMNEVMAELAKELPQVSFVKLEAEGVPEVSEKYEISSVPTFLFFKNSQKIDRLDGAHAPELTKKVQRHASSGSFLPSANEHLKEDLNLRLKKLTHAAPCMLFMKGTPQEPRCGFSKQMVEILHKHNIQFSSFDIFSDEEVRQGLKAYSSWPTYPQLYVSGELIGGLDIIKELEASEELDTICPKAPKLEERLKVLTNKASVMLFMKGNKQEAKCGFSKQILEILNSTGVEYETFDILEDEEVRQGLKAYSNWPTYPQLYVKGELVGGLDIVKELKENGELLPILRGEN
# Sequence of UniProt Q96HJ9 (Q96HJ9 whole entry, looked up): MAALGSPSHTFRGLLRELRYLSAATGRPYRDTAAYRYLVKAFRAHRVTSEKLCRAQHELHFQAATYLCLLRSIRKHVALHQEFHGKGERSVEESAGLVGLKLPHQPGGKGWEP
# Sequence of UniProt P60520 (P60520 whole entry, looked up): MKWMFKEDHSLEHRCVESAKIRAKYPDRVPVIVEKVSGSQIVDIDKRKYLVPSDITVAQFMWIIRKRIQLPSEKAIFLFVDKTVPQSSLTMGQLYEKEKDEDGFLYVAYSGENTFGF
# Sequence of UniProt P08236 (P08236 whole entry, looked up): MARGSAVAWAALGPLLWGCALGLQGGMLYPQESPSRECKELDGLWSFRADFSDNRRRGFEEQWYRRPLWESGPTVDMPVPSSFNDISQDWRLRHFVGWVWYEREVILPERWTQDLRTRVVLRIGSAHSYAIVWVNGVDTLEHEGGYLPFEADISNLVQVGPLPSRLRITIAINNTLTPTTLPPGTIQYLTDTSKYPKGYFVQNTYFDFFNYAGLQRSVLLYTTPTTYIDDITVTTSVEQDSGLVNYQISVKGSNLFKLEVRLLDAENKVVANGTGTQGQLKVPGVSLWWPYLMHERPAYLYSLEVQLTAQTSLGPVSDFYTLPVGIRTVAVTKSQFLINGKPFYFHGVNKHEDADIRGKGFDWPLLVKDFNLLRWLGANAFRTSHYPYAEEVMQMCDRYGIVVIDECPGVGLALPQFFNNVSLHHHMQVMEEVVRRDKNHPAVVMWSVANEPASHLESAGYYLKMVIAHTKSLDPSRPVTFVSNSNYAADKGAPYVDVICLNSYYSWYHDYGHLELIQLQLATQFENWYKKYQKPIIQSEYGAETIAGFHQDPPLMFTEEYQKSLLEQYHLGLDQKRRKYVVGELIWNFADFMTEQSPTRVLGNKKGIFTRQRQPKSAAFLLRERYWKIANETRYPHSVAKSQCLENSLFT
# Sequence of UniProt O14526 (O14526 whole entry, looked up): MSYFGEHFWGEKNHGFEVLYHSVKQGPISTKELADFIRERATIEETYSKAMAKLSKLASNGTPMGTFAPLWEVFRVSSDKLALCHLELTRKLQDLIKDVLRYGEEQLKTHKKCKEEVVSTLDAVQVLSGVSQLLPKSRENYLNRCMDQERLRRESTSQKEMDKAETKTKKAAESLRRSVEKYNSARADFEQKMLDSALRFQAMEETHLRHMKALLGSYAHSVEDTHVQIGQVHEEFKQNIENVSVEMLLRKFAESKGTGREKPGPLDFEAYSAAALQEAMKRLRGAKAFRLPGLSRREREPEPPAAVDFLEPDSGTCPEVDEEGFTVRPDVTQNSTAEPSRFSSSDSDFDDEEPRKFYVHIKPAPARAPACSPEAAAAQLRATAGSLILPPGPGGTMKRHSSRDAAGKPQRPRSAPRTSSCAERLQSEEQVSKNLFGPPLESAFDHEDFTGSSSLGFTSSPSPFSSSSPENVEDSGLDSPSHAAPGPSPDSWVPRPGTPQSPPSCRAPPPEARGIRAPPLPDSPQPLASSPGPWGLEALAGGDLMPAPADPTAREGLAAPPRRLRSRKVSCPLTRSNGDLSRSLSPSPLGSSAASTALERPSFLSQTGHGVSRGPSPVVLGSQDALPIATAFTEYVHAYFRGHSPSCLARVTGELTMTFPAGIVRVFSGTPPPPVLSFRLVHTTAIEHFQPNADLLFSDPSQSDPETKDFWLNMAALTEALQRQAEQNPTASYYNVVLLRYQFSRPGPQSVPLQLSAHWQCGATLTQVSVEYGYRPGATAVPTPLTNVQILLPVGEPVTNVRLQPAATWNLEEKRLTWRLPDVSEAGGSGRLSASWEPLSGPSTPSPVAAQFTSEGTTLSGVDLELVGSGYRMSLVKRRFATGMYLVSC
# Sequence of UniProt Q86VS8 (Q86VS8 whole entry, looked up): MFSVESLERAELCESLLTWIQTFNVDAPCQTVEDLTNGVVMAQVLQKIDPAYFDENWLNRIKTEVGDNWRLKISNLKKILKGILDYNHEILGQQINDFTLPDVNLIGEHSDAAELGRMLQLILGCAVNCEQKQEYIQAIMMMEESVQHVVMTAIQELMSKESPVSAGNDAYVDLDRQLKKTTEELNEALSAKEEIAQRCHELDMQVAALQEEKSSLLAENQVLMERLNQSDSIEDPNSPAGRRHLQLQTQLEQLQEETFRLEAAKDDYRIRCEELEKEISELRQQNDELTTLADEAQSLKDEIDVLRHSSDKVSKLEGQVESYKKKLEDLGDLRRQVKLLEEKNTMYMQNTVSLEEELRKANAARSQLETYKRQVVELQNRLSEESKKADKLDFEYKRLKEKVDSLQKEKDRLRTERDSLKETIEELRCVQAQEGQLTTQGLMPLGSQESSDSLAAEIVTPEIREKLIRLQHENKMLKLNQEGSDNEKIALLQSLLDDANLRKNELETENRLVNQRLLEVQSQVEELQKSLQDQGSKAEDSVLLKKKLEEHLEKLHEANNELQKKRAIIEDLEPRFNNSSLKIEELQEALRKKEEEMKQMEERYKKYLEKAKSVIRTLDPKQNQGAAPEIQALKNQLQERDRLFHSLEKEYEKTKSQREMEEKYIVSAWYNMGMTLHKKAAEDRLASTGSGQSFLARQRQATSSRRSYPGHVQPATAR
row,Target,log2 fold change
1,FHOD1 (UniProt Q9Y613),0.051 (inactive)
2,GPD1 (UniProt P21695),-0.067 (inactive)
3,GUK1 isoform 2 (UniProt Q16774),-0.064 (inactive)
4,H2AZ1 (UniProt P0C0S5),-0.038 (inactive)
5,GABARAPL2 (UniProt P60520),-0.079 (inactive)
6,HLTF (UniProt Q14527),-0.043 (inactive)
7,FMC1 (UniProt Q96HJ9),0.013 (inactive)
8,GALNT11 (UniProt Q8NCW6),-0.023 (inactive)
9,HMOX2 (UniProt P30519),-0.026 (inactive)
10,GUSB (UniProt P08236),0.067 (inactive)
11,FBXO3 (UniProt Q9UK99),-0.013 (inactive)
12,FCHO1 (UniProt O14526),0.054 (inactive)
13,GHDC (UniProt Q8N2G8),-0.018 (inactive)
14,GLUL (UniProt P15104),0.018 (inactive)
15,HNRNPK isoform 2 (UniProt P61978),-0.093 (inactive)
16,HOOK3 (UniProt Q86VS8),-0.081 (inactive)
17,GLRX3 (UniProt O76003),-0.042 (inactive)
18,HIST2H3A (UniProt Q71DI3),-0.077 (inactive)
19,GLS (UniProt O94925),-0.093 (inactive)
20,IDH3A (UniProt P50213),-0.005 (inactive)
21,HDDC2 (UniProt Q7Z4H3),0.032 (inactive)
22,GTF3C4 (UniProt Q9UKN8),-0.04 (inactive)
23,IFI30 (UniProt P13284),0.083 (inactive)
